Test results as given in PubChem BioAssay (NCATS).
Records with an inconclusive call do not appear. Unmarked numbers belong to inactive results. Calls of active or inactive are those of the source. Calls follow the shape of the dose curve; as a rule, active = well fitted inhibition curve with a large enough effect; inconclusive = small, poorly fitted or top-dose-only effect; inactive = no such curve, though single readings can be large or run the other way.

assay: qHTS for Inhibitors of the Aldehyde Dehydrogenase Family (ALDH1A2, ALDH1A3, ALDH2, ALDH3A1) (AID 2061307); details: ALDH inhibition qHTS; series mostly up to 50.3 µM; activity change, negative = inhibition: at the top concentration; also: nearly all actives have a fitted effect of over 50% in size; as to Potency: test system not described further here
% is scaled to controls: 0 for no effect and ±100 for the full control effect; potency is read from the fitted curve at half-maximal effect.

Row | Structure (SMILES) | activity change, negative = inhibition | Potency
1 | O=C(NC1CCCc2c1cnn2-c1ccc(OCCOCCOCCNCCc2cn(-c3cc4ccc(O)cc4oc3=O)nn2)cc1)c1ccccn1 (stereo not drawn) | -28.5% | –
2 | COCc1ccc(-c2nn(Cc3ccccc3)c3ccccc23)o1 | – | 11.3 µM (active)
3 | Cc1c(NCCOc2ccccc2F)cccc1C(N)=O | -34% [at 34.4 µM] | –
4 | O=C(Nc1ccc(S(=O)(=O)N2CCOCC2)cc1)c1ccc(CN2Cc3ccccc3C2)cc1 | – | 0.316 µM (active)
5 | CCOc1ccc(NC(=O)Cn2c(=O)n(-c3ccccc3)c(=O)c3ccc(C(=O)NCc4ccc5c(c4)OCO5)cc32)cc1 | -39.9% [at 34.4 µM] | –
6 | COc1ccc(-c2cc(=O)n(-c3nc(C(=O)O)cs3)[nH]2)cc1 | -8.63% | –
7 | CN(C)Cn1c(O)c(N=NC(=O)c2cccnc2)c2ccccc21 | 5.4% | –
8 | COc1ccc(-n2ncc3c2CCCC3NC(=O)c2cc(NC(C)=O)ccn2)cc1 (stereo not drawn) | -3.01% | –
9 | O=C(Nc1ccccc1C(=O)Nc1cccc(C(F)(F)F)c1)c1ccc(Cl)cc1 | 18.7% | –
10 | CCN1C(=O)c2ccccc2S(=O)c2ccc(C(=O)NCc3cccc(-c4ccccc4)c3)cc21 (stereo not drawn) | – | 22.5 µM (active)
11 | COc1cccc(N2CCN(C(=O)c3ccc4c(c3)N(C)C3CCCCCN3C4=O)CC2)c1 (stereo not drawn) | -29.9% [at 34.4 µM] | –
12 | Cc1ccccc1C(=O)N1CCc2cc(-c3nc(NC(=O)CC4CCOCC4)sc3C)ccc21 | – | 4.47 µM (active)
13 | CCOc1ccc(CNc2ccc3ccccc3c2)cc1 | – | 2.83 µM (active)
14 | CNc1nc2c(s1)C(c1ccccc1Cl)CC(=O)N2 (stereo not drawn) | – | 11.3 µM (active)
15 | O=C(Nc1ccc(C(=O)N2CCCC2)cc1)c1ccccc1F | – | 10.7 µM (active)
16 | Nc1nc2c(s1)C(c1ccc(F)cc1Cl)CC(=O)N2 (stereo not drawn) | – | 4 µM (active)
17 | Cc1n[nH]c(C)c1-n1c2c(cc(-c3nc(-c4ccc(Cl)cc4)cs3)c1=O)C(=O)CC(C)(C)C2 | -6.05% | –
18 | COc1ccc(-c2nnc(SCC(=O)Nc3ccc(C(C)=O)cc3)o2)cc1 | 0% | –
19 | COc1cccc2cc(C(=O)Nc3ccc(C)cc3)c(=O)oc12 | -25.8% [at 34.4 µM] | –
20 | COc1ccc(C2CC(=O)Nc3nc(N4CCCCC4)sc32)c(OC)c1 (stereo not drawn) | -5.83% | –
21 | COC(=O)c1ccc(CN2CCC(N(CCc3ccccc3)Cc3ccccc3)CC2)cc1 | -10.1% | –
22 | CS(=O)Cc1cccc(C(=O)Nc2cccc3cccnc23)c1 (stereo not drawn) | -12% [at 34.4 µM] | –
23 | CS(=O)(=O)c1cccc(-c2csc3ncnc(Sc4nncs4)c23)c1 | -7.51% | –
